Bioassay records from PubChem BioAssay.
KKLEB cytotox – CF airway cell cytotoxicity counter-screen; KKLEB CF airway cells viability, ATPlite luminescence, overnight; active compounds read low; cells stimulated with P. aeruginosa culture filtrate; activity change (cytotoxicity), % at 5 µM; 360,000 compounds, 0.36% hits; AID 602141;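 active = corrected activity change at or below -50% at 5 µM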
Mdm2-MdmX inh – inhibitors of human Mdm2/MdmX interaction; O15151+Q00987; SaOS-2 split-luciferase Mdm2/MdmX complementation, luminescence; inhibition, % at 8 µM; 330,000 compounds, 3% hits; AID 485346;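 active = inhibition of at least 50% at 8 µM in the primary screen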
Target sequence (O15151 whole entry, looked up): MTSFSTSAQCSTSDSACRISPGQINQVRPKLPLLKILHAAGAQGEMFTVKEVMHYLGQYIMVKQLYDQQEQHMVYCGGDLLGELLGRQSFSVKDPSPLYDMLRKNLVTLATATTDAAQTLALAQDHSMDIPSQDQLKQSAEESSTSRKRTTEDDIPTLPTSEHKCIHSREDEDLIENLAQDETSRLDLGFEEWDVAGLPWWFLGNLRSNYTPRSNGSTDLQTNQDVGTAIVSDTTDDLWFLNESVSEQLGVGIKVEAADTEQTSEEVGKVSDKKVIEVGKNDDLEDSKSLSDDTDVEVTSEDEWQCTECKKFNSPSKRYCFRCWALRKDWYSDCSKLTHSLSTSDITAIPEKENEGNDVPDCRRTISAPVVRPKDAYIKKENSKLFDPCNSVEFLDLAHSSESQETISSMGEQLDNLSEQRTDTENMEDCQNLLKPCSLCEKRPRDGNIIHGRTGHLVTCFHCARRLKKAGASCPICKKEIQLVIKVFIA
Target sequence (Q00987 whole entry, looked up): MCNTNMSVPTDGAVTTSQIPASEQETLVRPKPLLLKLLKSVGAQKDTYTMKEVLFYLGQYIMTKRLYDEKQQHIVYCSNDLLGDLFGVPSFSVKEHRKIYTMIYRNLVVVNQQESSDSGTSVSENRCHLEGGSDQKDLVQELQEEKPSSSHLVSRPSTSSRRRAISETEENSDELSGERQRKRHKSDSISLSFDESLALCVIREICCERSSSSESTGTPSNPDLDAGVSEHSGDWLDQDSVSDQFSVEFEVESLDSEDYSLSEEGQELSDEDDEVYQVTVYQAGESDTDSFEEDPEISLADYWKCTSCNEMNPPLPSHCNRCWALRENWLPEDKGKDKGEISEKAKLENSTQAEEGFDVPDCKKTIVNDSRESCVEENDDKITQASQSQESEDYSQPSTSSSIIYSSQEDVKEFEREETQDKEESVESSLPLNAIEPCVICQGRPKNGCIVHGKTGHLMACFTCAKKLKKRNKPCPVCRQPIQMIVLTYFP
Peg3 promoter – inhibitors of Peg3 promoter. HeLa PEG-Prom luciferase reporter, luminescence, overnight. inhibition, % at 20 µM. 360,000 compounds, 1.7% hits;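 active = inhibition of at least 50% at 20 µM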
HSP90 refold inh – blocks HSP90-mediated luciferase refolding in reticulocyte lysate | Rabbit reticulocyte lysate, luciferase refolding luminescence, 3 h | inhibition, % at 5.6 µM | 290,000 compounds, 0.91% hits | AID 1789;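 active = inhibition above the screen-wide mean plus 3 SD, computed separately per campaign, cut at about 16% in these data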;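 also: inhibitors lower the luminescence because luciferase stays unfolded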
LGR2 antag – inhibitors of bursicon-induced Drosophila LGR2 receptor cAMP signaling; inhibition, % at 9.99 µM; HEK293 LGR2, CRE-luciferase, bursicon-stimulated, 4 h; 380,000 compounds, 0.35% hits;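 active = drop in luminescence signal, shown as inhibition above about 50% in the replicate tests, limit read from the data, passing the limit was not always enough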;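 also: agonist challenge used bursicon conditioned medium at about half maximal strength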
CF NFkB block – inhibitors of cystic fibrosis induced NF-kB. KKLEB NF-kB-GFP reporter, PAF-induced, GFP fluorescence overnight. 360,000 compounds, 0.86% hits. inhibition, % at 5 µM;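 active = at least 50% inhibition at 5 µM, scaled per plate between neutral and stimulator controls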;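 also: PAF is a Pseudomonas aeruginosa culture filtrate used as stimulus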
Mdm2 MdmX conf – human Mdm2/MdmX binding inhibition, confirmed; 10,000 compounds, 55% hits; luminescent assay; inhibition, % at 8 µM; shares compounds with Mdm2-MdmX inh; in the data active = inhibition above about 40%
FLuc counter – inhibits full-length luciferase, flagging false Mdm2/MdmX hits. shares compounds with Mdm2-MdmX inh. SaOS-2 full-length luciferase counterscreen, luminescence. inhibition, % at 8 µM. 6,200 compounds, 77% hits. AID 504607;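 active = mean inhibition at 8 µM reaching about 37%, which flags the compound as non-specific, limit read from the data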;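 also: p53-null SaOS-2 cells with luciferase driven by a doxycycline-inducible promoter; compound on cells about two nights before reading with doxycycline added after day one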
A number is an active result; n = inactive; x = no result shown. Hits are enriched below; roughly 3.6% of the tested compounds scored in any of these assays.

SMILES | KKLEB cytotox | Mdm2-MdmX inh | Peg3 promoter | HSP90 refold inh | LGR2 antag | CF NFkB block | Mdm2 MdmX conf | FLuc counter
O=C(Cc1ccccn1)N1CC(=O)N2[C@H](CO)[C@H](c3ccc(-c4ccccc4)cc3)[C@@H]2C1 | x | x | x | x | n | x | x | x
CN(C)CCCNC(=O)c1ccc(-c2nc(-c3ccc(Cl)cc3)cs2)cc1 | n | 87.4 | 103.1 | n | x | n | 94.2 | n
CN(C)CC1CCCCC1C1(O)c2ccccc2CSc2sccc21 (stereo unspecified) | n | 60.7 | n | n | x | n | 55.4 | 54.1
O=C(Nc1ccc(Nc2ccncc2)cc1)c1ccc([N+](=O)[O-])cc1 | n | 100.3 | 79.7 | n | n | n | n | n
Cc1c(-c2ccccc2)nc(N)c(C#N)c1-c1cccnc1 | n | n | n | n | n | n | x | x
COc1ccc(-n2ncc3c(N4CCN(c5cccc(C)c5C)CC4)ncnc32)cc1 | n | 76.7 | 68.1 | n | n | n | n | x
CCC(=O)N1C[C@H](C)[C@@H](OC)CN(C)C(=O)c2cc(NC(=O)C3CCCCC3)ccc2OC[C@H]1C | x | x | x | x | n | x | x | x
CCC(=O)N[C@H]1CC[C@H](CC(=O)OC)O[C@@H]1CO | x | x | x | x | n | x | x | x
Cc1ccc(-n2c(=O)c3ccc(C(=O)NCc4ccco4)cc3n(Cc3ccccc3C#N)c2=O)cc1 | n | n | n | n | n | n | x | x
Cc1noc(C)c1NC(=O)N(C)C[C@@H]1Oc2ccc(NC(=O)NC(C)C)cc2CC(=O)N([C@@H](C)CO)C[C@H]1C | x | x | x | x | n | x | x | x
CCCCCCc1cc2cc(C(=O)Nc3cccc(OC)c3)c(=O)oc2cc1O | -62.6 | 94.6 | n | n | n | 65.5 | n | x
CC1(C)N=C(SCC(=O)Nc2ccc(Cl)cc2)C(c2ccccc2)=N1 | n | n | n | n | x | n | x | x
O=C(O)c1ccc(NC2=C(N3CCOCC3)C(=O)c3ccccc3C2=O)cc1 | n | n | n | n | n | n | x | x
C/C(=N\NC(=O)COc1ccccc1-c1ccccc1)c1ccc(O)cc1O | n | 64.0 | n | n | n | n | 46.6 | 37.2
CCC(C(=O)O/N=C(\N)c1ccc(C)cc1)c1ccccc1 (stereo unspecified) | n | 50.5 | n | n | x | n | n | x
CNc1c(N)c(=O)oc2ccccc12 | n | n | n | n | n | n | x | x
COc1ccccc1-c1cc(C(=O)Nc2cc(C)nn2-c2ccccc2)no1 | n | 57.0 | n | n | x | n | 61.5 | 45.5
CCc1ccc(S(=O)(=O)Nc2cc3c(cc2C)n(C)c(=O)n3C)cc1 | n | 57.9 | n | n | n | n | 55.0 | 59.5
Cc1ccc(C(=O)C=Cc2ccc3c(c2)OCO3)c(C)c1 | n | x | n | x | n | n | x | x
CNC[C@H]1OCCCC[C@@H](C)Oc2ccc(NS(=O)(=O)c3ccccc3)cc2C(=O)N([C@@H](C)CO)C[C@@H]1C | x | x | x | x | n | x | x | x
Cc1noc(C)c1NC(=O)Nc1ccc2c(c1)C(=O)N([C@H](C)CO)C[C@@H](C)[C@H](CN(C)Cc1ccc(C(F)(F)F)cc1)OCCCC[C@H](C)O2 | x | x | x | x | n | x | x | x
COc1ccccc1-c1csc2ncnc(Sc3nnnn3C)c12 | n | n | n | x | n | n | x | x
COC(=O)c1c(NC(=O)COC(=O)c2ccc(NC(=O)CC#N)cc2)sc2c1CCCCC2 | n | 64 | n | n | x | n | n | x
CN1c2ccc(Br)cc2[C@@H]2[C@@H](CCN2C(=O)C2CCCCC2)[C@@H]1CO | x | x | x | x | n | x | x | x
Cn1nnnc1Sc1ncnc2scc(-c3ccc(Br)cc3)c12 | -92.1 | 99.2 | 102.8 | x | 100.2 | 86.0 | 100.0 | 53.0
Cc1ccccc1/C(=N\S(=O)(=O)c1ccc(Br)cc1)Nc1ccccc1 | n | x | n | x | n | n | x | x
CN(C)CCNc1nc2sc3c(c2c(=O)n1CCc1ccccc1)CCCCC3 | n | 76.4 | 107.6 | n | x | n | n | x
C[C@H](CO)N1C[C@H](C)[C@@H](CN(C)C(=O)Nc2ccc3c(c2)OCO3)Oc2c(NC(=O)CCCCCC(=O)Nc3ccccc3N)cccc2C1=O | x | x | x | x | n | x | x | x
Cn1cc(C(=O)N/N=C/c2c(O)ccc3ccccc23)ccc1=O | n | 79 | n | n | n | n | 72 | n
CC1(C)Cc2c(sc(NC(=O)c3ccc4ncsc4c3)c2C(N)=O)C(C)(C)N1 | n | 74.8 | n | n | n | n | n | x
